Measured values as given in PubChem BioAssay.
For some assays here: Entries with a potency or affinity are not part of this list. The source made the active and inactive calls. Unless noted, no rule for the calls is given here.

Legend:
[1] = antimalarial activity against Dd2 strain (AID 2302;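 active = growth inhibition above 50% at the single 2 µM test dose, taken to imply half-maximal potency below 2 µM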;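 also: 0% = DMSO untreated growth and 100% = chloroquine plus artemisinin killed control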); conditions: P. falciparum Dd2 in RBCs, LDH growth readout, 72 h; at 2 µM; active compounds read high
[2] = HepG2 cytotoxicity, primary screen, cytotoxicity control for P. falciparum antimalarial project, cell-based, ATP luminescence (AID 2303;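 active = inhibition above 50%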;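 also: 0% = DMSO wells and 100% = digitonin-killed cells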); conditions: HepG2 viability, 24-48 h, at 10 µM, active compounds read high
[3] = target: L-lactate dehydrogenase (Plasmodium falciparum (isolate CDC / Honduras)) (UniProt Q27743); assay: PfLDH activity inhibition – cell lysate, 3D7 strain, counter-screen for P. falciparum growth inhibition project (AID 2304);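 also: 0% = vehicle and 100% = reference inhibitor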; conditions: P. falciparum 3D7 crude extract, LDH APAD/NBT absorbance; at 2 µM; active compounds read high
Chain of L-lactate dehydrogenase (Plasmodium falciparum (isolate CDC / Honduras)) (Q27743 whole entry, looked up): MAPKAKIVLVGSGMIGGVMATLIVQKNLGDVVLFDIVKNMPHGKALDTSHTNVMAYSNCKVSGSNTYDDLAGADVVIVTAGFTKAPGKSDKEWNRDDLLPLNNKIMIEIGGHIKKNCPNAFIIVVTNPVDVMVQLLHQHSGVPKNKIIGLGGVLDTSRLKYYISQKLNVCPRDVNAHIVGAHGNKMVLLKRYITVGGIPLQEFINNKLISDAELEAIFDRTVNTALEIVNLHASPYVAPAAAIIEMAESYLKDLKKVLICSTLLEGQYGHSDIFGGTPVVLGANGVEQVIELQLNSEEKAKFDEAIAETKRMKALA

[4] = inhibition of 3D7 malaria parasite growth – strain 3D7 (AID 2306);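 also: 0% = DMSO wells and 100% = chloroquine plus artemisinin control wells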; conditions: P. falciparum 3D7 erythrocytic growth, LDH absorbance, 72 h; at 2 µM; active compounds read high
[5] = target: Calcium-dependent protein kinase 1 (Plasmodium falciparum (isolate 3D7)) (UniProt P62344); assay: PfCDPK1 kinase inhibitors, biochemical, TCAMS library (AID 1159585; cut-off not given, nearly all actives have IC50 up to about 0.98 µM;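 also: inhibitors leave more ATP so luminescence rises with inhibition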); conditions: recombinant PfCDPK1, Kinase-Glo ATP depletion luminescence
Chain of Calcium-dependent protein kinase 1 (Plasmodium falciparum (isolate 3D7)) (P62344 whole entry, looked up): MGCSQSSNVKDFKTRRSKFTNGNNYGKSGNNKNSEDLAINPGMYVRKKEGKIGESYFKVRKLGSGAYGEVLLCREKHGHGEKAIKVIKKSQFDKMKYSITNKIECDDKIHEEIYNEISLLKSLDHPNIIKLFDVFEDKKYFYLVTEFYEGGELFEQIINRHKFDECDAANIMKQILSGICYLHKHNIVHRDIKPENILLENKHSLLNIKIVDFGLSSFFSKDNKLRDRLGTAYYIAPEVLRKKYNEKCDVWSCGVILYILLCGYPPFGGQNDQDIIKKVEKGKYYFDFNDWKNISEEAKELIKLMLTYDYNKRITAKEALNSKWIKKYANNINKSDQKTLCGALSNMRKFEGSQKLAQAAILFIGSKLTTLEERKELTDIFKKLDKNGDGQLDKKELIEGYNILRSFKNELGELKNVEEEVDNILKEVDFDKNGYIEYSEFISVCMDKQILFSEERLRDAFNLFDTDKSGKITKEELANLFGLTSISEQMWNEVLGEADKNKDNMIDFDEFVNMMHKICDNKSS

[6] = target: Plasmodium falciparum protein kinase 6 (PK6, PF3D7_1337100) (UniProt Q8IDW1); assay: PfPK6 kinase inhibitors, biochemical, TCAMS library (AID 1159586); conditions: recombinant PfPK6, Kinase-Glo ATP depletion luminescence
Chain of Plasmodium falciparum protein kinase 6 (PK6, PF3D7_1337100) (Q8IDW1 1-305): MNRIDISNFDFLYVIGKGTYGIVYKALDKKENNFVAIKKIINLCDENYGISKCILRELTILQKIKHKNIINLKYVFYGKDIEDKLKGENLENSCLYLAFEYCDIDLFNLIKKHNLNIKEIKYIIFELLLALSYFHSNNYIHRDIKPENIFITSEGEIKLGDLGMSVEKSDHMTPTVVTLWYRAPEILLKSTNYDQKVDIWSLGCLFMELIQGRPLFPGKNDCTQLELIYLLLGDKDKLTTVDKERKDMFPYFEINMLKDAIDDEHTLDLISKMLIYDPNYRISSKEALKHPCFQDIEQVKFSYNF

[7] = target: Protein kinase 7 (PK7), Plasmodium falciparum 3D7 (PF3D7_0213400) (UniProt Q7YTF7); assay: inhibition of Plasmodium PK7 catalytic activity – biochemical, TCAMS antimalarial set, Kinase-Glo luminescence (AID 1159587); conditions: recombinant PfPK7, Kinase-Glo ATP depletion luminescence
Chain of Protein kinase 7 (PK7), Plasmodium falciparum 3D7 (PF3D7_0213400) (Q7YTF7 1-343): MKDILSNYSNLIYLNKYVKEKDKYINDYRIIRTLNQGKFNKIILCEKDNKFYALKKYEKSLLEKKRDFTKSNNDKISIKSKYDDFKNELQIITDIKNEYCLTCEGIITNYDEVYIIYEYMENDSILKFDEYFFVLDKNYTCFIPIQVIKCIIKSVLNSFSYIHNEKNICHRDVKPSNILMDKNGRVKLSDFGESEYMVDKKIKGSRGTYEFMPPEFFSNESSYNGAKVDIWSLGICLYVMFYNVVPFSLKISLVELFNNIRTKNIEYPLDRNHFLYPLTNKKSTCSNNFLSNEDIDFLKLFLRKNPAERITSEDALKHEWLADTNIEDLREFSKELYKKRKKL

[8] = target: Calcium-dependent protein kinase 4 (Plasmodium falciparum (isolate 3D7)) (UniProt Q8IBS5); assay: PfCDPK4 kinase inhibitors, biochemical, TCAMS library (AID 1159588; cut-off not given, nearly all actives have IC50 up to about 0.91 µM); conditions: recombinant PfCDPK4, Kinase-Glo ATP depletion luminescence
Chain of Calcium-dependent protein kinase 4 (Plasmodium falciparum (isolate 3D7)) (Q8IBS5 whole entry, looked up): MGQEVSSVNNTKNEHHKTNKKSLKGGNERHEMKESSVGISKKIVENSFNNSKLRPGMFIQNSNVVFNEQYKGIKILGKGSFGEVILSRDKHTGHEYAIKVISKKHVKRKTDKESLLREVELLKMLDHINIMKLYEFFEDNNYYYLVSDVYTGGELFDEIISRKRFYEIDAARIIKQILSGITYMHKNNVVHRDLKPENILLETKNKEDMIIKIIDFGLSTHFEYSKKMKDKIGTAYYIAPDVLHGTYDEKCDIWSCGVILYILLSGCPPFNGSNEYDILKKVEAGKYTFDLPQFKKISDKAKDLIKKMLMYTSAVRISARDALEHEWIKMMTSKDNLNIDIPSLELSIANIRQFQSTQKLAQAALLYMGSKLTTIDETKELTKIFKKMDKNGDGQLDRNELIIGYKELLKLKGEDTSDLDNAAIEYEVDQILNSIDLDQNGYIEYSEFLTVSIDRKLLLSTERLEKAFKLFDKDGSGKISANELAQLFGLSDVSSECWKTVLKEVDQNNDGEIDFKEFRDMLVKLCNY

Cc1ccc2nc(C)cc(NN=Cc3ccccc3Cl)c2c1
inactive: inhibition [2] 6% | inhibition [3] -2% | outcome [5] | outcome [6] | outcome [7] | outcome [8]
active: growth inhibition [1] 62% | growth inhibition [4] 100%

CCc1cc(NC2CCN(C)CC2)nc(Nc2ccc(C)cc2)n1
active: growth inhibition [4] 95%
inactive: growth inhibition [1] 11% | inhibition [2] 3% | inhibition [3] -7% | outcome [5] | outcome [6] | outcome [7] | outcome [8]

Cc1c(C(=O)[C@@H]2C[C@H]2CN2CCC(N3CCCC3)CC2)sc2ccccc12
active: growth inhibition [4] 94%
inactive: growth inhibition [1] 9% | inhibition [2] 16% | inhibition [3] 0% | outcome [5] | outcome [6] | outcome [7] | outcome [8]

CNCCNCc1cccc(-c2ccc(-c3nc4ccccc4[nH]3)cc2)c1
inactive: growth inhibition [1] 27% | inhibition [2] 13% | inhibition [3] -6% | outcome [5] | outcome [6] | outcome [7] | outcome [8]
active: growth inhibition [4] 99%

Cc1cc(N[C@@H](CC(C)C)C(=O)NCCc2ccccc2)nc(NCC2CCCCC2)n1
active: growth inhibition [1] 65% | growth inhibition [4] 97%
inactive: inhibition [2] 19% | inhibition [3] -1% | outcome [5] | outcome [6] | outcome [7] | outcome [8]

O=C(Nc1cccc(CN2CCCN(Cc3ccc4c(c3)OCO4)CC2)c1)c1cc2ccccc2s1
inactive: growth inhibition [1] 11% | inhibition [2] 32% | inhibition [3] 2% | outcome [5] | outcome [6] | outcome [7] | outcome [8]
active: growth inhibition [4] 95%

CC(C)C(C(=O)Nc1ccc(S(=O)(=O)N(C)C)cc1)c1ccc(Cl)cc1 (configuration not stated)
active: growth inhibition [1] 98% | growth inhibition [4] 100%
inactive: inhibition [2] 27% | inhibition [3] -2% | outcome [5] | outcome [6] | outcome [7] | outcome [8]

N#Cc1cccc(Nc2nccc(NCC(O)c3ccc(C(F)(F)F)cc3)n2)c1 (configuration not stated)
active: growth inhibition [1] 98% | growth inhibition [4] 102%
inactive: inhibition [2] 23% | inhibition [3] 4% | outcome [5] | outcome [6] | outcome [7] | outcome [8]

CN(C)C(=O)c1ccc(CN(Cc2ccc(OC(C)(C)C)cc2)Cc2ccc3c(c2)OCCO3)cc1
active: growth inhibition [1] 96% | growth inhibition [4] 95%
inactive: inhibition [2] -5% | inhibition [3] 1% | outcome [5] | outcome [6] | outcome [7] | outcome [8]

COc1ccc2nccc([C@@H](O)CN3CCC(NC(=O)/C=C/c4cccc(-c5ccccc5)c4)CC3)c2c1
inactive: inhibition [2] 12% | inhibition [3] -5% | outcome [5] | outcome [6] | outcome [7] | outcome [8]
active: growth inhibition [1] 83% | growth inhibition [4] 98%

Cc1ccc(CNC(=O)[C@H](Cc2ccccc2)Nc2ccnc(NCC3CCCCC3)n2)cc1
inactive: inhibition [3] -2% | outcome [5] | outcome [6] | outcome [7] | outcome [8]
active: growth inhibition [1] 61% | inhibition [2] 84% | growth inhibition [4] 92%

N#Cc1cccc(C(=O)Nc2cccc(-c3ccc(C(=O)NCCCN4CCOCC4)cc3)c2)c1
active: growth inhibition [4] 96%
inactive: growth inhibition [1] 21% | inhibition [2] 21% | inhibition [3] -8% | outcome [5] | outcome [6] | outcome [7] | outcome [8]

O=C(NCC1CCN(Cc2cccc(F)c2)C1)c1cc(-c2cccc(C(F)(F)F)c2)cs1 (configuration not stated)
active: growth inhibition [4] 96%
inactive: growth inhibition [1] 10% | inhibition [2] 31% | inhibition [3] -2% | outcome [5] | outcome [6] | outcome [7] | outcome [8]

CCc1ccc(CN2CCC(CNC(=O)c3cc(-c4cccc(Cl)c4)cs3)C2)cc1 (configuration not stated)
inactive: growth inhibition [1] 19% | inhibition [2] 27% | inhibition [3] 4% | outcome [5] | outcome [6] | outcome [7] | outcome [8]
active: growth inhibition [4] 88%

CCC1(C)N=C(N)N=C(N)N1c1ccccc1 (configuration not stated)
active: growth inhibition [4] 98%
inactive: growth inhibition [1] -2% | inhibition [2] 6% | inhibition [3] 0% | outcome [5] | outcome [6] | outcome [7] | outcome [8]

CN(C)c1nc2cc(-n3cnc4cc(-c5ccc(Cl)cc5)sc4c3=O)ccc2n1CCCN1CCCCC1
active: inhibition [2] 55% | growth inhibition [4] 97%
inactive: growth inhibition [1] 23% | inhibition [3] 1% | outcome [5] | outcome [6] | outcome [7] | outcome [8]

Cc1cc(CNCCCCCCNCc2ccc(Cl)cc2)ccc1O
inactive: growth inhibition [1] 0% | inhibition [2] 23% | inhibition [3] -2% | outcome [5] | outcome [6] | outcome [7] | outcome [8]
active: growth inhibition [4] 96%

O=c1c2ccccc2[nH]c2nc3ccccc3c(Nc3ccccc3)c12
inactive: inhibition [2] 8% | inhibition [3] 6% | outcome [5] | outcome [6] | outcome [7] | outcome [8]
active: growth inhibition [1] 97% | growth inhibition [4] 98%

CCOc1cc(Cl)c(C(C)NC(=O)c2cccc(OC)c2)cc1OCC (configuration not stated)
inactive: inhibition [2] 29% | inhibition [3] 6% | outcome [5] | outcome [6] | outcome [7] | outcome [8]
active: growth inhibition [1] 92% | growth inhibition [4] 98%
